Measurements published in PubChem BioAssay.

How the values were obtained:
[1] = tested on: Botulinum neurotoxin type F light chain protease (Clostridium botulinum); assay: Clostridium botulinum type F light chain protease inhibitors, microsphere substrate cleavage, validation (AID 588459); details: multiplex microsphere protease substrate cleavage assay, flow cytometry; at 10 µM; hits give high values
[2] = biological target: Botulinum neurotoxin type A (Clostridium botulinum) (UniProt P0DPI0); assay: BoNT/A light chain protease inhibitors, biochemical, multiplex microsphere flow cytometry, validation set (AID 588460); details: at 10 µM, hits give high values
Botulinum neurotoxin type A (Clostridium botulinum), sequence (P0DPI0 whole entry, looked up): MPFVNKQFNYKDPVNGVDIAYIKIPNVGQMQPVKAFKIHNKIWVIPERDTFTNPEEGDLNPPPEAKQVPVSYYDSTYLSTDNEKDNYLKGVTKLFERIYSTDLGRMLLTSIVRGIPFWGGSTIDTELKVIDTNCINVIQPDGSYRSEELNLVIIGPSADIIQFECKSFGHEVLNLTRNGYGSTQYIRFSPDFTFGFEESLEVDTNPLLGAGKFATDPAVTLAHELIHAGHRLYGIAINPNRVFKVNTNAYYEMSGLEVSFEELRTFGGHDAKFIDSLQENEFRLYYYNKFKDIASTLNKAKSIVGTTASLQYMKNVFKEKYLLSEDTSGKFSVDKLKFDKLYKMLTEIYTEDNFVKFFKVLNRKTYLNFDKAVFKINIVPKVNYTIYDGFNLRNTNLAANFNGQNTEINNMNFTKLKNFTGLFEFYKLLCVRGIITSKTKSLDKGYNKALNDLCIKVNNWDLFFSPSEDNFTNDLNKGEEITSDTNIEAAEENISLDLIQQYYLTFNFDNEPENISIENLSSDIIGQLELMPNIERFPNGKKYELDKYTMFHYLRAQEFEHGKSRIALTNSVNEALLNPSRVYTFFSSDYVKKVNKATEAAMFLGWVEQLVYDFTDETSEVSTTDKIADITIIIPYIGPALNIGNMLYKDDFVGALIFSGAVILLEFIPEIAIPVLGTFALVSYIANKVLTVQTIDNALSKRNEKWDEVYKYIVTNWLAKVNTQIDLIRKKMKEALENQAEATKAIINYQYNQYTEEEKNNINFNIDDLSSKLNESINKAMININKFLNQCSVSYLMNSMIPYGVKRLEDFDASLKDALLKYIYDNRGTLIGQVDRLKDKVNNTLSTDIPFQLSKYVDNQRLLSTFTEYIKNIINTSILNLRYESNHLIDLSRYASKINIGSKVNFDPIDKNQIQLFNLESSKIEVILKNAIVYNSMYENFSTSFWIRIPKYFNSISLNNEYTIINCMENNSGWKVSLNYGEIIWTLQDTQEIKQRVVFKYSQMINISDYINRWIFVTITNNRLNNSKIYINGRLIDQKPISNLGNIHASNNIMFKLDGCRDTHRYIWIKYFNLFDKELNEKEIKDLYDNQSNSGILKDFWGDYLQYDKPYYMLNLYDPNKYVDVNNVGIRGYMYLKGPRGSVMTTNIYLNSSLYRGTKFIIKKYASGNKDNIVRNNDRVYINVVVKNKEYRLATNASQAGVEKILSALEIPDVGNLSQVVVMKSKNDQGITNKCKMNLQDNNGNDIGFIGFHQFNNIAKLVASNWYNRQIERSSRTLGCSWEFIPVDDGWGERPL

[3] = biological target: Lethal factor (Bacillus anthracis) (UniProt P15917); assay: Bacillus anthracis lethal factor inhibition, microsphere flow cytometry protease assay, validation at 10 µM (AID 588461); details: multiplex microsphere protease cleavage assay, hits give high values
Lethal factor (Bacillus anthracis), sequence (P15917 whole entry, looked up): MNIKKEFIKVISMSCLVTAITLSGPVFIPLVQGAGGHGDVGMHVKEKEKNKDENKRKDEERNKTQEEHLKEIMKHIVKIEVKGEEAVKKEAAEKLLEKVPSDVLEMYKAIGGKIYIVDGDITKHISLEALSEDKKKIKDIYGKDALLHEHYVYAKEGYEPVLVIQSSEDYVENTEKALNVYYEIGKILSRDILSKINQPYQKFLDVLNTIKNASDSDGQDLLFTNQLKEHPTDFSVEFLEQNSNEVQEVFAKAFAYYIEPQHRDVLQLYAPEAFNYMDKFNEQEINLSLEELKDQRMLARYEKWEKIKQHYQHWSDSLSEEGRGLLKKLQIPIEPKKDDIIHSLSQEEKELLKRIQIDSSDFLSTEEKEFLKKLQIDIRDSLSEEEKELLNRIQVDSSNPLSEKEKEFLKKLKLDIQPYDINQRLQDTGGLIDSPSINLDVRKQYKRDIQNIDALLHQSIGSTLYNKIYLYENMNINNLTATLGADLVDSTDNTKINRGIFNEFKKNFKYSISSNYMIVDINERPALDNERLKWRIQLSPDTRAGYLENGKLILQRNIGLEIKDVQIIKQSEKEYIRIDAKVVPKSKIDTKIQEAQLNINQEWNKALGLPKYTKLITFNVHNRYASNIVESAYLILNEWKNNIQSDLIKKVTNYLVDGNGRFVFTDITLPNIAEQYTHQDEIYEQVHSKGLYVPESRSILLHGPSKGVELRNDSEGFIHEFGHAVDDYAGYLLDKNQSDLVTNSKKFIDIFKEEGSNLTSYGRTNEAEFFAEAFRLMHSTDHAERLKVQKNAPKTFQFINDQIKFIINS

Measured: inhibition

CC1(C)NC(C(=O)O)Cc2c1[nH]c1ccccc21 (stereo unspecified)
inactive: [1] -1.6% | [2] 1% | [3] -2.8%

Cc1oc(/C=N/NC(=O)CC2(C)OCCO2)cc1Br
inactive: [1] 3.9% | [2] 0.6% | [3] 3.2%

C=C1C2(C(=O)Nc3ccc(SC(F)F)cc3)CCC(C2)C1(C)C (stereo unspecified)
inactive: [1] -1.3% | [2] -0.9% | [3] 1.3%

Cc1ccnc(NS(=O)(=O)c2ccc(N)cc2)n1
inactive: [1] 5.2% | [2] -0.3% | [3] -1.5%

O=c1c2ccccc2nnn1Cc1cccc2ccccc12
inactive: [1] 0.5% | [2] 0.7% | [3] -9.5%

CC(=O)Oc1c2occc2cc2ccc(=O)oc12
inactive: [1] -2.4% | [2] -1% | [3] -7.3%

Oc1ccccc1OCCOc1ccccc1OCCOc1ccccc1O
inactive: [1] 6.5% | [2] 0.7% | [3] -0.4%
